# Compounds without any hit were thinned out: in the full panel of roughly 83,000, 20% have a hit.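 Single-dose data. Exposure time 48 hours. Values below 10 considered active.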 A number with no mark means an inactive call. Calls of active or inactive are those of the source.
# System: HS 578T breast
# Assay: NCI-60 one-dose screen, 48 h (100 = growth as untreated, 0 = no growth, -100 = all killed)
# Conditions: 10 µM unless noted
row,SMILES,growth
1,CC1CC2Oc3ccc(Cl)cc3C(=O)N2O1 (stereo unspecified),102%
2,COc1cccc(C(=O)NCCNc2cc(-c3cn(-c4ccccc4)nc3-c3cccc(OC)c3)ccn2)c1,61.8%
3,CN(C)c1ccc(-c2ccc3[nH]c(=O)nc(-c4ccccc4)c3c2)cn1,55.6%
4,CCN(CC)CCCCCCNc1cc(OC)c(Cl)c2cccnc12,58.8%
5,NC(=N\N=C/c1ccccc1[N+](=O)[O-])/C(N)=N\N=C/c1ccccc1[N+](=O)[O-],100%
6,C[n+]1cc2cc(C(N)=O)[nH]c3c(=N)c(Cl)c(N)c1c23,108%
7,COc1ccc(C2=Nc3c(N)ncnc3NC(c3ccc4c(c3)OCO4)C2)cc1 (stereo unspecified),87.7%
8,CCN(CC)CCN1C(=O)c2c(c(C)c3c(oc4cc(O)ccc43)c2C)C1=O,87.7%
9,O=C(Nc1ccccc1Cl)Oc1ccc(-c2ccccc2)cc1,180%
10,O=C1/C(=C/c2ccc(F)cc2)C=C(c2ccccc2)N1CCc1ccccc1,42.1%
11,Cc1cc(Cl)ccc1Nc1nc(C(F)(F)F)ccc1C(=O)N/N=C/c1ccc(N(C)C)cc1,39.4%
12,CCN1CCN(c2cc(C)nc(NCc3cc(Nc4ccnc5cc(Cl)ccc45)ccc3F)n2)CC1,71.4%
13,CCN(CC)CCN1CC(O)=C(c2nc(-c3ccc(Cl)cc3)cs2)C1=N,47.2%
14,CC(=O)n1c(-c2ccc(Cl)cc2)nc2c(c1=O)C(c1ccc(Cl)cc1)c1sc3c(Cl)cccc3c1O2 (stereo unspecified),-9.23% (active)
15,CCN(CC)CCn1nc2c3c(cccc3c1=O)-c1ccccc1-2,76.1%
16,Cc1cc(Cl)nc(NCc2cc(Nc3ccnc4cc(Cl)ccc34)ccc2F)n1,66.7%
17,O=C(NCCCNc1cc(-c2cn(-c3ccccc3)nc2-c2cccc(O)c2)ccn1)c1ccccc1,-6.38% (active)
18,COc1ccc(-c2cc(-c3cc(OC)ccc3OC)nc(SCC(=O)c3ccccc3)c2C#N)cc1,97.3%
19,Nc1cc2c3c(cccc3c1)C(=O)N(CCN1CCCC1)C2=O,35.2%

row,SMILES,growth
1,COc1ccc(-c2csc(C3=C(O)CN(CCCN4CCCC4=O)C3=N)n2)cc1OC,92.9%
2,CCCCn1c(=O)c2c(nc(NCCc3ccc(O)c(O)c3)n2CCC)n(CCCC)c1=O,66.5%
3,N#C/C(=C/C=C/c1cccc(Cl)c1)S(=O)c1ccccc1 (stereo unspecified),11.6%
4,O=C1OC(c2nc3ccccc3s2)=C/C1=C\c1ccc(O)cc1,89.6%
5,CC/C=C\CCC/C=C1/C(=O)C=C[C@@H]1C/C=C\CCCC(=O)O,45.7%
6,CC(=O)C(C)Cc1cc2c(cc1C)C(C)(C)CCC2(C)C (stereo unspecified),102%
7,O=[N+]([O-])c1ccc(C2CC(c3ccccc3)=Nc3ccccc3S2)cc1 (stereo unspecified),93.3%
8,COc1ccc(-c2nc3c(c(=O)n2C(C)=O)C(c2ccc(Cl)cc2)c2sc4c(Cl)cccc4c2O3)cc1 (stereo unspecified),-15.6% (active)
9,FC(F)(F)c1cc(Nc2ccc3cc(OCCCN4CCOCC4)ccc3n2)ccc1Cl,6.22% (active)
10,CC(C)CCC[C@@H](C)[C@H]1CC[C@H]2[C@@H](Nc3ccc(O)cc3)CCC[C@]12C,104%
11,O=C(N/N=C/c1ccncc1)c1ccc(C(F)(F)F)nc1Nc1cccc(C(F)(F)F)c1,44.4%
12,COC(=O)[C@]12CC[C@@H](C)[C@H](C)[C@@H]1C1=CC[C@@H]3[C@@]4(C)C(C=O)=C[C@@](C)(COC(C)=O)[C@@H]4C(=O)C[C@@]3(C)[C@]1(C)CC2,65.1%
13,O=C(Nc1ccccc1)Nc1cccc(Oc2nnc(Cl)c3ccccc23)c1,1.19% (active)
14,N#Cc1c(-c2ccccc2)cc(-c2ccc(Nc3nc(Nc4ccc(F)cc4)nc(Nc4ccc(F)cc4)n3)cc2)nc1N,87.8%
15,CCn1c(C)nc2cc(C(N)=O)ccc21,108%
16,O=C(/C=C/c1ccco1)c1ccc(Nc2nc(Nc3ccc(F)cc3)nc(Nc3ccc(Cl)cc3)n2)cc1,81.5%
17,CC/C=C\C[C@H](O)C/C=C1/C(=O)C=C[C@@H]1C/C=C\CCCC(=O)OC,41.1%
18,N#Cc1c(-c2cccc(Cl)c2)cc(-c2cccc(Cl)c2)[nH]c1=O,56.8%
19,O=C1CC(N2C(=O)/C(=C/C(Cl)=C\c3ccc([N+](=O)[O-])cc3)SC2=S)C(=O)N1c1ccc(O)cc1 (stereo unspecified),15.5%

# System: NCI/ADR-RES ovarian
# Assay: as above
# Conditions: 10 µM unless noted
row,SMILES,growth
1,CC1CC2Oc3ccc(Cl)cc3C(=O)N2O1 (stereo unspecified),107%
2,COc1cccc(C(=O)NCCNc2cc(-c3cn(-c4ccccc4)nc3-c3cccc(OC)c3)ccn2)c1,47.2%
3,CN(C)c1ccc(-c2ccc3[nH]c(=O)nc(-c4ccccc4)c3c2)cn1,49.4%
4,CCN(CC)CCCCCCNc1cc(OC)c(Cl)c2cccnc12,79.3%
5,NC(=N\N=C/c1ccccc1[N+](=O)[O-])/C(N)=N\N=C/c1ccccc1[N+](=O)[O-],114%
6,C[n+]1cc2cc(C(N)=O)[nH]c3c(=N)c(Cl)c(N)c1c23,60%
7,COc1ccc(C2=Nc3c(N)ncnc3NC(c3ccc4c(c3)OCO4)C2)cc1 (stereo unspecified),75.7%
8,CCN(CC)CCN1C(=O)c2c(c(C)c3c(oc4cc(O)ccc43)c2C)C1=O,78%
9,O=C(Nc1ccccc1Cl)Oc1ccc(-c2ccccc2)cc1,101%
10,O=C1/C(=C/c2ccc(F)cc2)C=C(c2ccccc2)N1CCc1ccccc1,58.2%
11,Cc1cc(Cl)ccc1Nc1nc(C(F)(F)F)ccc1C(=O)N/N=C/c1ccc(N(C)C)cc1,16.1%
12,CCN1CCN(c2cc(C)nc(NCc3cc(Nc4ccnc5cc(Cl)ccc45)ccc3F)n2)CC1,82.8%
13,CCN(CC)CCN1CC(O)=C(c2nc(-c3ccc(Cl)cc3)cs2)C1=N,69.4%
14,CC(=O)n1c(-c2ccc(Cl)cc2)nc2c(c1=O)C(c1ccc(Cl)cc1)c1sc3c(Cl)cccc3c1O2 (stereo unspecified),-17.2% (active)
15,CCN(CC)CCn1nc2c3c(cccc3c1=O)-c1ccccc1-2,35.1%
16,Cc1cc(Cl)nc(NCc2cc(Nc3ccnc4cc(Cl)ccc34)ccc2F)n1,50.3%
17,O=C(NCCCNc1cc(-c2cn(-c3ccccc3)nc2-c2cccc(O)c2)ccn1)c1ccccc1,25.8%
18,COc1ccc(-c2cc(-c3cc(OC)ccc3OC)nc(SCC(=O)c3ccccc3)c2C#N)cc1,93.1%
19,Nc1cc2c3c(cccc3c1)C(=O)N(CCN1CCCC1)C2=O,35.1%

row,SMILES,growth
1,COc1ccc(-c2csc(C3=C(O)CN(CCCN4CCCC4=O)C3=N)n2)cc1OC,100%
2,CCCCn1c(=O)c2c(nc(NCCc3ccc(O)c(O)c3)n2CCC)n(CCCC)c1=O,77.2%
3,N#C/C(=C/C=C/c1cccc(Cl)c1)S(=O)c1ccccc1 (stereo unspecified),7.8% (active)
4,O=C1OC(c2nc3ccccc3s2)=C/C1=C\c1ccc(O)cc1,106%
5,CC/C=C\CCC/C=C1/C(=O)C=C[C@@H]1C/C=C\CCCC(=O)O,19%
6,CC(=O)C(C)Cc1cc2c(cc1C)C(C)(C)CCC2(C)C (stereo unspecified),98.8%
7,O=[N+]([O-])c1ccc(C2CC(c3ccccc3)=Nc3ccccc3S2)cc1 (stereo unspecified),95.1%
8,COc1ccc(-c2nc3c(c(=O)n2C(C)=O)C(c2ccc(Cl)cc2)c2sc4c(Cl)cccc4c2O3)cc1 (stereo unspecified),-4.4% (active)
9,FC(F)(F)c1cc(Nc2ccc3cc(OCCCN4CCOCC4)ccc3n2)ccc1Cl,44.9%
10,CC(C)CCC[C@@H](C)[C@H]1CC[C@H]2[C@@H](Nc3ccc(O)cc3)CCC[C@]12C,71.4%
11,O=C(N/N=C/c1ccncc1)c1ccc(C(F)(F)F)nc1Nc1cccc(C(F)(F)F)c1,-10.7% (active)
12,COC(=O)[C@]12CC[C@@H](C)[C@H](C)[C@@H]1C1=CC[C@@H]3[C@@]4(C)C(C=O)=C[C@@](C)(COC(C)=O)[C@@H]4C(=O)C[C@@]3(C)[C@]1(C)CC2,34%
13,O=C(Nc1ccccc1)Nc1cccc(Oc2nnc(Cl)c3ccccc23)c1,16.9%
14,N#Cc1c(-c2ccccc2)cc(-c2ccc(Nc3nc(Nc4ccc(F)cc4)nc(Nc4ccc(F)cc4)n3)cc2)nc1N,76.1%
15,CCn1c(C)nc2cc(C(N)=O)ccc21,97%
16,O=C(/C=C/c1ccco1)c1ccc(Nc2nc(Nc3ccc(F)cc3)nc(Nc3ccc(Cl)cc3)n2)cc1,67.3%
17,CC/C=C\C[C@H](O)C/C=C1/C(=O)C=C[C@@H]1C/C=C\CCCC(=O)OC,20.6%
18,N#Cc1c(-c2cccc(Cl)c2)cc(-c2cccc(Cl)c2)[nH]c1=O,64.6%
19,O=C1CC(N2C(=O)/C(=C/C(Cl)=C\c3ccc([N+](=O)[O-])cc3)SC2=S)C(=O)N1c1ccc(O)cc1 (stereo unspecified),3.58% (active)

# Reference: PubChem BioAssay (NCI)
